TMEM16A inh = mouse TMEM16A channel inhibition, primary screen | 1.2% of 310,000 active | Q8BHY3 | HEK293 TMEM16A/YFP iodide influx fluorescence, ionomycin | normalized B-score (activity score, 25-100; higher = stronger inhibition) at 10 µM;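 active = ratio plate-corrected score three or more library SD toward inhibition, starting fluorescence score within five deviations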;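 note: score derived from kinetic fluorescence span divided by baseline fluorescence per well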
CHT block = inhibitors of human choline transporter CHT; Q9GZV3; 0.86% of 310,000 active; CHT-expressing cells, membrane potential dye, choline response; active compounds read low; B-score at 10 µM; AID 488975;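 active = B-score over 3 SD under the library average, and starting fluorescence ratio not unusually high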;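 note: choline stimulus applied at its EC90 after an EC20 pre-addition; B-score computed on integrated fluorescence ratio after choline addition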
TMEM16A act = mouse TMEM16A channel activation, primary screen. 0.3% of 340,000 active. B-score at 10 µM. AID 623877. HEK293 TMEM16A/YFP-H148Q/I152L, iodide quench fluorescence; active compounds read low;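 active = fluorescence-ratio B-score plate-corrected deviation score at least 3 library SD below zero, with starting fluorescence score within 5 deviations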;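 note: channel opened by trigger with iodide after compound preincubation; score built on the fluorescence ratio of max minus min over baseline; more negative score means more quench and so TMEM16A activation or potentiation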
CHT PAM = allosteric activators of human choline transporter CHT. Q9GZV3. CHT-expressing cells, membrane potential dye, choline EC20; active compounds read high; LV-AA mutant CHT in HEK293 cells. B-score at 10 µM. 0.49% of 310,000 active;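 active = initial fluorescence not abnormally high and integrated response B-score, plate-corrected, over 3 SD above library mean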
TMEM16A reconf = TMEM16A (mouse) chloride channel inhibition, re-confirmation; shares compounds with TMEM16A inh; HEK293 TMEM16A/YFP-H148Q, iodide quench fluorescence; ionomycin added to raise cell calcium; inhibition, % at 10 µM; 39% of 2,300 active; AID 652189;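 active = mean duplicate percent inhibition, scaled so buffer wells are 0 and the reference blocker 100, over three buffer SD above buffer mean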
TMEM16A Ca cntr = counter-screen for TMEM16A inhibitors: effect on calcium mobilization. shares compounds with TMEM16A inh. TMEM16A/YFP HEK293, Fluo4 calcium mobilization. calcium response (% of ionomycin), % at 10 µM. 2% of 2,300 active. AID 652231;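 active = duplicate-averaged calcium signal over 20% of the ionomycin maximum, relative to buffer baseline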;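 note: each well's signal is peak minus trough fluorescence divided by its pre-addition baseline; 0% = buffer wells and 100% = ionomycin wells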
Parental YFP cnt = counter-screen for TMEM16A inhibitors: effect in parental YFP-HEK293 cells; shares compounds with TMEM16A inh; iodide YFP quench, ionomycin; YFP ratio F(max-min)/F0 at 10 µM; 2,300 tested, under 10 active; AID 652233;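 active = yellow fluorescent protein signal ratio exceeding the buffer control mean by over 5 SD of those controls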;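 note: ratio is mean of duplicate wells from kinetic YFP trace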
ClC-1 rat inh = selectivity of TMEM16A inhibitors: inhibition of rat ClC-1 chloride channel. shares compounds with TMEM16A inh. CHO ClC-1-YFP, iodide influx fluorescence quench; iodide control reads 0, buffer control 100. ratio percent, % at 10 µM. 2,300 tested, under 10 active;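 active = duplicate-mean ratio percent above the mean of iodide-only control wells, which defines zero, plus 5 of their SD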;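 note: higher percent means stronger block of ClC-1 iodide influx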
* marks the source's active call; other numbers are inactive results; i = inactive; · = not tested or not shown. In the library only some 2.4% were active in any assay of this set; here they are far more common.

SMILES	TMEM16A inh	CHT block	TMEM16A act	CHT PAM	TMEM16A reconf	TMEM16A Ca cntr	Parental YFP cnt	ClC-1 rat inh
CC(C)c1ccc(NC(=O)CSc2n[nH]c(=O)n2Cc2ccco2)cc1	25*	i	i	i	20%*	i	-1	-18
O=C(NCc1ccc(Cl)cc1Cl)c1ccccn1	25*	i	i	i	i	i	-1.1	-11
O=C(C1CCCN(S(=O)(=O)c2cc(Cl)ccc2Cl)C1)N1CCOCC1 (configuration not stated)	i	i	i	i	·	·	·	·
O=C(Nc1ccccc1C(=O)NCc1ccccc1)c1ccco1	i	i	i	i	·	·	·	·
Cc1nn(-c2nc(-c3ccco3)cc(C(F)(F)F)n2)c(C)c1Br	25*	i	i	i	i	i	-1	-2
CSc1nc2sc3c(c2c2nnnn12)CCCC3	100*	i	i	i	i	i	-1.2	-8
CC1CCN(c2ncnc3c2cnn3Cc2ccc(Cl)cc2)CC1	i	i	i	i	i	i	-0.96	-10
O=c1cc(-c2ccccc2)oc2ccc(O)cc12	i	i	i	i	·	·	·	·
CCN(CC)CCC(c1ccc(N(C)C)cc1)c1c(OC)cc(OC)c2c(-c3ccccc3)cc(=O)oc12 (configuration not stated)	i	i	i	i	·	·	·	·
CCC1CCCCN1S(=O)(=O)c1ccc(NC(=O)c2ccncc2)cc1 (configuration not stated)	25*	i	i	i	22%*	i	-0.96	-14
Cc1ccc2cc(C#N)c(NCCCNC(=O)C3CCCO3)nc2c1 (configuration not stated)	25*	i	i	i	i	i	-1	-8
COc1ccc(CCN2CC(C(=O)OCC(=O)NC(Cc3ccccc3)C(C)=O)CC2=O)cc1OC (configuration not stated)	·	·	i	·	·	·	·	·
CCN(CC)S(=O)(=O)c1ccc(C(=O)Nc2ccc(Cc3ccncc3)cc2)cc1	100*	i	i	i	28%*	i	-1.1	-21
CCc1nc2sc3ccccc3c(=O)c2c(=O)n1CCOC	25*	i	i	i	i	i	-1.1	-12
CCCN(CC(=O)c1cc(C)n(C)c1C)S(=O)(=O)c1cccc(C(F)(F)F)c1	100*	i	i	i	i	i	-0.85	-6
CCN(CC)c1c(-c2ccccc2)c2cc(C)ccc2[nH]c1=O	25*	i	i	i	i	i	-1.1	-9
COc1cc2c(cc1NC(=O)c1cc(-c3ccncc3)nc3ccc(C)cc13)oc1ccccc12	25*	i	i	i	i	i	-1.2	-6
COc1ccc(CNC(=O)c2ccc(N3CCCC3=O)cc2)cc1	100*	i	i	i	i	i	-1.2	2
CCOC(=O)c1[nH]c2ccc(OC)cc2c1NC(=O)CN1CCSCC1	100*	i	i	i	i	i	-0.94	3
CC(=O)N1CCc2c(sc(NC(=O)c3ccc([N+](=O)[O-])o3)c2C#N)C1	·	·	i	·	·	·	·	·
Cc1csc2c(N3CCN(C(=O)c4ccc(C(C)(C)C)cc4)CC3)ncnc12	100*	i	i	i	36%*	i	-1.1	-28
C=CCOC(=O)C1=C(C)NC(SCC)=C(C#N)C1c1ccc(Cl)cc1 (configuration not stated)	100*	i	i	i	22%*	i	-1.3	-20
COC(=O)CSc1nc(NC(C)C)nc(N2CCOCC2)n1	i	i	i	i	·	·	·	·
COC(=O)C1=C(N)Oc2cc(C)n(Cc3cccnc3)c(=O)c2C1c1ccccc1OC (configuration not stated)	i	i	i	i	·	·	·	·
CC(=O)N1c2ccc(S(=O)(=O)NCCC(=O)NC3CCCCCC3)cc2CC1C (configuration not stated)	i	i	i	i	·	·	·	·
COC(=O)CCCn1c(C)cc(C(=O)CCl)c1C	i	i	i	i	·	·	·	·

Bioassay records from PubChem.
